Screen size: about 390,000 compounds; about 760 (0.19%) were called active. A call without a number means that no potency is given here. Inconclusive results (about 3%) are left out. Calls come from the whole dose curve; as a rule, active = well fitted inhibition curve with a large enough effect; inconclusive = small, poorly fitted or top-dose-only effect; inactive = flat fitted curve, though single readings scatter. Only a selection was taken, and actives are over-represented in it overall.
Assay: qHTS for Inhibitors of Vif-A3F Interactions: qHTS; note: nearly all actives have a fitted effect of over 65% in size
Settings: HeLa A3F-eYFP + Vif (tagged APOBEC3F with the HIV-1 protein that degrades it), YFP fluorescence increase; series mostly up to 46.1 µM
Outline: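 HeLa cells stably expressing Vif plus C-terminally eYFP-tagged A3F were seeded, incubated overnight at 37 deg C, dosed with compound, incubated overnight again at 37 deg C. Yellow fluorescence (Ex 488/Em 500-530) reported blocked Vif-mediated A3F-eYFP degradation.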
With CCOc1ccc(S(=O)(=O)Nc2ccc3oc4c(c3c2)CC(C)CC4)cc1 (centres undefined) the Potency was “inactive”. With CC(C)c1ccc(NC(=O)c2cc(S(=O)(=O)N3CCc4ccccc4C3)ccc2F)cc1 the Potency was “inactive”. In the case of CC1=CC(C)(C)Nc2ccc(OC(=O)CN3C(=O)C4CCCCC4C3=O)cc21 (centres undefined), the Potency is reported as 31.6 µM (active). With O=C(NC1CC(=O)N(c2ccccc2)C1)c1ccco1 (centres undefined) the Potency was “inactive”. In the case of O=C(C[n+]1ccc2c(c1)nnn2-c1ccccc1)c1ccc(Cl)cc1, the Potency is reported as “inactive”. For Cc1cccc(NC(=O)Cn2nc(-c3ccc(Cl)cc3)c3ccccc3c2=O)c1, the Potency was “inactive”. For COc1ccc(NC(=O)CSc2nnc(-c3nnn(-c4ccc(F)cc4)c3C)o2)cc1, the Potency was “inactive”. In the case of COc1ccc(Cl)cc1NC(=O)c1sc2nc3c(cc2c1N)CN(C)CC3, the Potency is reported as “inactive”. With Cn1c(=O)c2c(SCC(=O)NCC3CCCO3)nc(-c3ccccc3F)nc2n(C)c1=O (centres undefined) the Potency was “inactive”. With CCC1CN(S(=O)(=O)c2cc(-c3cc(C)no3)ccc2C)c2cc(C)ccc2O1 (centres undefined) the Potency was “inactive”. With CCCN(CCC)CCCNC(=O)Cn1ncc2c3ccccc3n(Cc3ccccc3)c2c1=O the Potency was “inactive”. With Cc1nn(CC(=O)N2CCN(c3cccc(C(F)(F)F)c3)CC2)c(=O)c2cc3sccc3n12 the Potency was “inactive”. With CCOc1ccc(N2CC(c3nc4ccccc4n3CCOc3ccc(OC)cc3)CC2=O)cc1 (centres undefined) the Potency was “inactive”. In the case of CCOC(=O)c1c(S(=O)(=O)N2CCC(C(=O)NCc3ccccc3OC)CC2)c(C)n(C)c1C, the Potency is reported as “inactive”. For CC1Cn2c(nnc2-c2cccs2)S1 (centres undefined), the Potency was “inactive”. With CCCS(=O)(=O)c1ncc(Cl)c(C(=O)Nc2scc(-c3ccccc3)c2C(=O)OCC)n1 the Potency was “inactive”. In the case of CCOCCCNC(=O)c1ccc2nc(CCc3ccccc3)oc2c1, the Potency is reported as “inactive”. With COc1ccc(C)cc1N(CC(=O)N1CCC(C)CC1)S(=O)(=O)c1ccc(C)cc1 the Potency was “inactive”. For Cc1ccccc1Cn1nc(C)c(NC(=O)c2cc(-c3ccc(F)cc3)on2)c1C, the Potency was “inactive”. With Fc1ccc(CSc2nc(NCc3ccccc3)c3ccccc3n2)cc1 the Potency was “inactive”. In the case of COc1cc(/C=C(\C#N)c2nc3ccccc3[nH]2)ccc1O, the Potency is reported as 12.6 µM (active). With COc1ccc(-n2c(=O)c3sc4ccccc4c3n(CC(=O)Nc3cccc(C)c3)c2=O)cc1 the Potency was “inactive”. For O=C1CCCc2cc(S(=O)(=O)N3CCCC(C(=O)NCc4ccccc4)C3)ccc2N1 (centres undefined), the Potency was “inactive”. With O=C(CCCn1c(=O)c2cccn2c2cccnc21)NCc1ccc(F)cc1 the Potency was “inactive”. In the case of N#CCSc1ccccc1NC(=O)CN1C(=O)NC(CCc2ccccc2)C1=O (centres undefined), the Potency is reported as 25.1 µM (active). With O=C(CC1NCCc2ccccc21)Nc1cccc(Cl)c1 (centres undefined) the Potency was “inactive”. For CCc1cnc2c(c1SCC(=O)c1ccccc1)c(=O)n(C)c(=O)n2C, the Potency was “inactive”. For CCn1cc2nc(SCc3cccc(F)c3)n(CCc3ccccc3)c(=O)c2n1, the Potency was “inactive”. With Cc1cc(NC(=O)CN2C(=O)NC(CCc3ccccc3)C2=O)no1 (centres undefined) the Potency was “inactive”. With Cc1ccc(N=Cc2c(O)n(-c3nccs3)c(=O)c3ccccc23)c(C)c1 the Potency was 25.1 µM (active). With CCCN1CCN(CCCNC(=O)Cn2nc(CC)n3c(cc4occc43)c2=O)CC1 the Potency was “inactive”. In the case of Cc1cc(C)cc(NC(c2nnc(-c3cccc(F)c3)o2)c2ccc(F)cc2Cl)c1 (centres undefined), the Potency is reported as “inactive”. In the case of O=C(COc1ccccc1F)Nc1ccc(C(=O)OCc2cc(=O)n3nc(C4CC4)sc3n2)cc1, the Potency is reported as “inactive”. With CC(C)c1ccc(C2CC(=O)N3CN(C4CCCCC4)CSC3=C2C#N)cc1 (centres undefined) the Potency was “inactive”. For Cc1ccc(NC(=O)c2oc3ccc(S(=O)(=O)N4CCCCC4)cc3c2C)cc1Cl, the Potency was “inactive”. In the case of COc1ccc(-c2nc3cnccn3c2NC2CCCCC2)cc1-c1cccc(Cl)c1, the Potency is reported as 22.4 µM (active). In the case of Cc1ccccc1NC(=O)COc1cccc2c1CCNC2=O, the Potency is reported as “inactive”. For O=C(CCS(=O)(=O)c1ccccc1)N(Cc1cccnc1)c1nc2c(F)cccc2s1, the Potency was “inactive”. With Cc1cc(C)nc(-n2nc(C)cc2NC(=O)c2ccc(F)cc2F)n1 the Potency was 12.6 µM (active). For CCOC(=O)c1cc(-c2ccccc2)n(-c2cccc(C(=O)Nc3cc(OC)cc(OC)c3)c2)c1C, the Potency was “inactive”. For COCCNc1nc(-c2ccccc2)nc2c1oc1ccccc12, the Potency was “inactive”. In the case of CC1CCC(N2CC(=O)N(CCC3=CCCCC3)C(c3ccc(F)cc3)C2=O)CC1 (centres undefined), the Potency is reported as “inactive”. In the case of O=C(N/C(=C/c1ccc(Cl)cc1)C(=O)N1CCCCC1)c1ccco1, the Potency is reported as “inactive”. In the case of CCc1cccc(CC)c1NC(=O)Cn1c(=O)c(-c2cc(C)ccc2NC(C)=O)nc2ccccc21, the Potency is reported as “inactive”. For CCOc1ccc(S(=O)(=O)c2cn(Cc3ccc(OC)cc3)c3ccc(F)cc3c2=O)cc1, the Potency was “inactive”. With COc1ccc(-c2nn3c(-c4ccc(OC)cc4)nnc3c3ccccc23)cc1 the Potency was “inactive”. In the case of Cc1ncc(CO)c(/C=N/NC(=O)c2cccc(S(=O)(=O)N3CCCC3)c2)c1O, the Potency is reported as “inactive”. For CCCCn1c(N)c(N(CC(C)C)C(=O)c2ccc(Br)o2)c(=O)[nH]c1=O, the Potency was “inactive”. With COc1ccc(C2CC(c3cccs3)=Nc3ccccc3S2)cc1OC (centres undefined) the Potency was “inactive”. In the case of CCCN(CCC)c1c([N+](=O)[O-])c(=O)oc2ccccc12, the Potency is reported as “inactive”. With Cc1ccc(COC(=O)CN2C(=O)NC3(CCCC3)C2=O)cc1 the Potency was “inactive”. For C[C@@H](Nc1nc(-c2ccccc2)nc2c1oc1ccccc12)C(=O)O, the Potency was “inactive”. In the case of CCOc1ccc(/C=C(\C#N)c2nc3ccccc3c(=O)[nH]2)cc1OC, the Potency is reported as “inactive”. With Cc1ccc2sc(N(Cc3cccnc3)C(=O)C3COc4ccccc4O3)nc2c1C (centres undefined) the Potency was “inactive”. For CCNC(=O)c1cc2n(n1)CCCN(Cc1ccc(C)cc1)C2=O, the Potency was “inactive”. In the case of CC(=O)N/C(=N/c1nc(C)cc(C)n1)Nc1ccc(F)cc1F, the Potency is reported as “inactive”. With O=C(COc1ccc(Cl)cc1)Nc1ccccc1OCc1cc(=O)n2ccccc2n1 the Potency was “inactive”. With O=C(/C=C/c1ccccc1)Nc1cc(-c2nc3cc(Cl)ccc3o2)ccc1Cl the Potency was “inactive”. For CCc1ccc(N2C(=O)CN(S(=O)(=O)CC)CC2(C)C(=O)NC2CCCCC2)cc1 (centres undefined), the Potency was “inactive”. For Cc1cc(C)c(/C=C2\C(=O)Nc3ccccc32)[nH]1, the Potency was 12.6 µM (active). With COc1ccc(-c2noc(CSc3nc(C)cc(=O)[nH]3)n2)cc1OC the Potency was “inactive”. With CCCCn1c(=O)c2oc3ccccc3c2n(CC(=O)Nc2ccccc2OC)c1=O the Potency was “inactive”. In the case of CCOC(=O)c1cccc(NC(=O)c2cc(S(=O)(=O)N3CCCC(C)C3)cn2C)c1 (centres undefined), the Potency is reported as “inactive”. For Cc1ccc(Cc2nc3ccccc3nc2SCC(=O)Nc2cccc(C(F)(F)F)c2)cc1, the Potency was “inactive”. For CC(=O)N1CCCc2cc(S(=O)(=O)N3CCC(C(=O)NCc4ccc(F)cc4)CC3)ccc21, the Potency was “inactive”. In the case of COc1cc(NS(=O)(=O)c2cccs2)cc(OC)c1, the Potency is reported as “inactive”. In the case of CCOC(=O)c1ccc(NC(=O)CC2C(=O)N(c3cccc(OC)c3)C(=O)N2C2CCCCC2)cc1 (centres undefined), the Potency is reported as “inactive”. For Cc1ccc(OCCSc2nc3ccc(NC(=O)COc4ccc(C)cc4)cc3s2)cc1, the Potency was “inactive”. With S=C(NN=Cc1ccccn1)Nc1ccccn1 the Potency was 11.2 µM (active). In the case of CCOc1ccc2nc(N3CCC(C(=O)Nc4cc(C)ccc4C)CC3)sc2c1, the Potency is reported as “inactive”. In the case of CCCCN(CC)CCCNC(=O)c1nn(C)c2c1CS(=O)(=O)c1ccccc1-2, the Potency is reported as “inactive”. In the case of CSc1ccc(NC(=O)Cn2nnnc2-c2ccccc2F)cc1, the Potency is reported as “inactive”. For CCN(CCCNC(=O)CSc1cc(=O)n(C)c2cc(Cl)ccc12)c1cccc(C)c1, the Potency was “inactive”. In the case of Cc1ccc(CSCC(=O)N(C)CC(=O)Nc2cccc(F)c2)cc1, the Potency is reported as “inactive”. For CCN(CC)C(=O)CSc1nc2cc3c(cc2c(=O)n1CCCC(=O)NCc1ccc2c(c1)OCO2)OCO3, the Potency was “inactive”. For Cc1ccc(Cn2c(CCCNC(=O)C3CCCCC3)nc3ccccc32)cc1, the Potency was “inactive”. In the case of Cc1cccc(-n2c(O)c(C=Nc3ccccc3N)c(=O)[nH]c2=O)c1, the Potency is reported as “inactive”. With CCN(CC)C(=O)CSC(Nc1cccc(F)c1)=C(C#N)C#N the Potency was 10 µM (active). With CCOC(=O)c1cccc(NC(=O)c2cc(CN3CCCC3)on2)c1 the Potency was “inactive”. For Cc1[nH]c2ccccc2c1C(c1ccccc1)c1cccs1 (centres undefined), the Potency was “inactive”. In the case of CCC(=O)N1CCc2cc(S(=O)(=O)NC(Cc3ccccc3)C(=O)NCc3ccccc3)ccc21 (centres undefined), the Potency is reported as “inactive”. In the case of O=C(Nc1ccc(S(=O)(=O)N2CCC(c3nc4ccccc4s3)CC2)cc1)c1ccccc1F, the Potency is reported as “inactive”. In the case of CC(=O)c1cccc(NC(=O)C2CCCN2S(=O)(=O)c2cccc3nsnc23)c1 (centres undefined), the Potency is reported as “inactive”. In the case of CNC(=S)N/N=C/c1ccc(N2CCOCC2)s1, the Potency is reported as 1.12 µM (active). For Cc1ccc2nc(COc3ccccc3NC(=O)Nc3ccc(F)c(Cl)c3)cc(=O)n2c1, the Potency was “inactive”. For COc1cc2c(cc1OC)C(COc1ccc(F)cc1)N(C(=O)c1ccccc1F)CC2 (centres undefined), the Potency was “inactive”. With Cc1cc(C)c2oc(-c3cccc(NC(=O)c4cccc(F)c4)c3C)nc2c1 the Potency was “inactive”. With Cc1ccc(CNC(=O)c2ccccc2CCc2ccccc2)cc1 the Potency was “inactive”. For O=[N+]([O-])c1cc(S(=O)(=O)Nc2cccc(Cl)c2)ccc1N=Nc1c(O)[nH]c2ccccc12, the Potency was “inactive”. With COc1cc(CN(C(=O)c2ccccc2Br)c2ccccn2)cc(OC)c1OC the Potency was “inactive”. In the case of O=C(Cc1nc2ccccc2[nH]c1=O)c1ccc(Cl)cc1, the Potency is reported as 12.6 µM (active). In the case of COc1ccc(NC(=O)c2cnc(Nc3ccc(C)c(Cl)c3)c3ccccc23)cc1OC, the Potency is reported as “inactive”. In the case of CCOc1ccccc1C(=O)NCc1ccc2c(c1)CCN2C(=O)c1ccc(F)cc1, the Potency is reported as “inactive”. With O=C(Nc1ccc(Br)cc1)c1cc2nc(-c3ccccc3)cc(-c3ccccc3)n2n1 the Potency was “inactive”. In the case of O=C(Cc1ccc(Cl)cc1)Nc1ccc2nn(-c3ccc(Cl)cc3)nc2c1, the Potency is reported as “inactive”. For CCn1c(/C=C/c2ccc([N+](=O)[O-])o2)nc2ccccc2c1=O, the Potency was 22.4 µM (active). With Cc1oc2ncnc(N3CCCCC3)c2c1C(=O)N1CCN(c2cccc(Cl)c2)CC1 the Potency was “inactive”. In the case of CCN(Cc1ccccc1)C(=O)c1cn(-c2cccc(OC)c2)c(=O)c2ccccc12, the Potency is reported as “inactive”. With COc1cccc(CNC(=O)C2CCC(CNS(=O)(=O)c3cccs3)CC2)c1 (centres undefined) the Potency was “inactive”.
Potency is the fitted concentration of half-maximal effect.
